# High-throughput results from PubChem BioAssay.
# HCMV antiviral: human cytomegalovirus inhibition | HFF cells, HCMV-luciferase reporter, 72 h; hits give low values | activity change, negative = inhibition, % at 57.5 µM | actives 4.5% (n = 410,000) | AID 1259415; in the data active = activity change below about -60%; inconclusive = no clear call, values can overlap the other calls; inactive = above about -39%
#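 After 16 h attachment at 37C, HFF cells received test compound and HCMV-luciferase (1 PFU/cell); reporter luminescence read 72 h later, data normalized against buffer-only and known inhibitor Salinomycin.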
# Pf growth 96h: P. falciparum growth inhibition at 96 hour, primary screen for plastid delayed-death inhibitors; actives 6.9% (n = 320,000); P. falciparum luciferase reporter growth, 96 h; Potency, µM (titrated, usually from 28.7 µM), for inactives: at the highest dose activity change, negative = inhibition, most hits filed as inhibitors; AID 504834; note: potency is the fitted concentration of half-maximal effect
#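 Infected RBCs, 2% Hct / 0.05% parasitemia final; luciferase-reporter P. falciparum; cpd 96 h, 37 C, 5% CO2; luciferase detection reagent; luminescence.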
# Marburg entry inh: blocks Marburg virus binding to or entry into cells. Marburg virus pseudotyped entry inhibition, cell reporter. Potency, µM (doses to about 37.8 µM), without a hit: at the top dose activity change, negative = inhibition, actives largely listed as inhibitors. actives 1.8% (n = 300,000); calls by dose curve; tested in HEK293 cells; note: potency is the fitted concentration of half-maximal effect
# LASV entry inh: blocks Lassa virus binding to or entry into cells | Lassa virus pseudotype entry inhibition, cell reporter | Potency, µM (top dose mostly 37.9 µM), without a hit: at the top dose activity change, negative = inhibition, usual class: inhibitors | actives 1.2% (n = 300,000); calls by dose curve; tested in HEK293 cells; note: potency is the fitted concentration of half-maximal effect; nearly all actives have a fitted effect of over 50% in size
# Pf growth 48h: inhibits P. falciparum growth in the first generation, 48 h; Potency, µM (highest dose often 28.7 µM), without a hit: at the highest dose activity change, negative = inhibition, hits mostly inhibitors; AID 504832; P. falciparum luciferase growth in erythrocytes, 48 h; actives 5.9% (n = 310,000); note: potency is the fitted concentration of half-maximal effect
#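 Cell-based growth assay: transgenic P. falciparum expressing firefly luciferase, cultured in red cells within RPMI 1640 containing 0.5% w/v Albumax, 24 mM bicarbonate and gentamycin. A drop in luciferase activity indicates inhibition.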
# HCV inhibitor: inhibitors of hepatitis C virus infection | Huh7.5.1 HCVcc-Cre infection, luciferase reporter, 44 h | Potency, µM (highest dose often 41.8 µM), inactives show top-dose activity change, negative = inhibition, actives largely listed as inhibitors | actives 3.4% (n = 340,000); note: potency is the fitted concentration of half-maximal effect
#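 After 44 h co-culture of compound, cells and HCVcc-Cre (~0.5 moi), substrate is added for 15 min at room temperature and luciferase measured over 15 sec. Cells were seeded at 1,000/well and pre-cultured 4 h.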
# The depositor's hits bear a star; ? = inconclusive; . = no result given; ! = a repeat was not active; [ ] = another dose, or the depositor's remark. An excerpt weighted towards active compounds, which were near 14% of everything screened. Unless noted, calls come from the whole dose curve; as a rule, active = well fitted inhibition curve with a large enough effect; inconclusive = small, poorly fitted or top-dose-only effect, or another doubt; inactive = no such curve, though single readings can be large or run the other way. % is set by controls: 0 for no effect and ±100 for the full control effect.
SMILES,HCMV antiviral,Pf growth 96h,Marburg entry inh,LASV entry inh,Pf growth 48h,HCV inhibitor
CCCn1c(=N)c(C(=O)NCc2cccnc2)cc2c(=O)n3cccc(C)c3nc21,?,.,-18.6%[46.1 µM],?,.,.
COc1cccc(CN(CC(=O)NC2CCCC2)C(=O)CCC(=O)Nc2cc(C)on2)c1,-80.8*,?,-11.4%,2.6%,.,19.2%
COc1ccc(-n2c(=O)c3c4c(sc3n(Cc3ccccc3C)c2=O)CCCC4)c(OC)c1,-2.1,.,?,-2.7%[46.1 µM],.,.
Cc1ccccc1S(=O)Cc1ccc(C(=O)N2CCN(c3cccc(C)c3C)CC2)o1 (stereo not given),-83.5*,.,.,?,.,.
CCOc1ccc(CN(C)c2nc(-c3cccnc3)nc3ccccc23)cc1OC,-17.8,?,?,.,11.7µM*,?
CCCCn1c(CN(C)Cc2ccccc2)nc2c1c(=O)n(C)c(=O)n2C,?,-1.8%,?,-17.9%,13.1µM*,11.2µM*
O=C(NCCc1ccccc1C(F)(F)F)C1CCC(=O)N(CCCN2CCCC2=O)C1 (stereo not given),28.4,9.28µM*,3.4%[46.1 µM],8.5%[46.1 µM],-17.7%,19.3%
CCOC(=O)c1ccccc1NC(=O)CSc1ccc(-c2ccccn2)nn1,-28.7,?,.,.,?,?
Cn1c(SCC(=O)CC(=O)Nc2ccccc2)nnc1-c1ccc(O)cc1,22.0,11.7µM*,7.2%,0.0%,3.6%,-10.1%
COc1cc2c(cc1OC)C(C)N(C(C)=O)CC2 (stereo not given),106.8,-22.7%,4.1%,13.3%,17.0%,-9.9%
Cc1cc(Nc2nc(Cl)c(Cl)cc2Cl)n(-c2ccccc2)n1,33.8,-3.6%,-20.3%,-7.8%,4.4%,?
Cc1ccccc1CNC(=O)Cn1ncn2nc(-c3cccs3)cc2c1=O,14.9,.,?,6.6%[46.1 µM],.,.
COc1ccc(/C=N\NC(=O)c2c(C)nc3ccc(Br)cn23)cc1,-68.8*,11.4%,-9.3%,?,24.5%,3.2%
COc1ccc(/C=C/C(=O)c2cc(Br)ccc2OC(=O)c2ccco2)cc1OC,20.6,19.7%,5.8µM*!,?,11.7µM*,9.0%
CC1CCc2c(sc3ncnc(NCc4cccnc4)c23)C1 (stereo not given),?,-5.9%,-0.8%,-3.1%,?,25.1µM*
COc1cccc(-c2cnc(C(O)c3ccc(F)c(C)c3)[nH]2)c1 (stereo not given),-5.6,.,.,.,.,.
c1ccc(C2CC(c3cccs3)=NN2c2ccccc2)cc1 (stereo not given),-1.0,10.4µM*,?,?,10.4µM*,-11.4%
O=C(O)CCC(=O)Nc1nnc(C(F)(F)F)s1,-13.8,17.6%,8.4%[46.1 µM],-2.8%,4.9%,0.3%
CCCN(CCC)c1nc(N)c(C#N)c(CC#N)c1C#N,.,13.1µM*,?,-3.7%,.,?
Cc1nc(SCc2nc3ccccc3[nH]2)c2oc3ccccc3c2n1,-16.0,?,?,-7.2%,?,25.1µM*
O=C(/C=C/c1cccc([N+](=O)[O-])c1)Nc1cccc(NC(=O)c2cccs2)c1,-18.4,4.15µM*,?,?,-29.7%,?
Cc1ccc2nc(-c3cccc(N)c3)[nH]c2c1,66.1,-11.1%,?,?,169.4%,-1.6%
Cc1[nH]c2ccccc2c1C(=O)c1cc(Cc2ccccc2)sc1N,1.8,.,.,.,.,.
N#Cc1cc(Sc2ccccn2)c([N+](=O)[O-])cc1C#N,-33.7,69.2%,3.2%[46.1 µM],?,3.7µM*,23.0%
COc1ccc(CCC2(C)NC(=O)N(C(C)C(=O)Nc3ccccc3F)C2=O)cc1 (stereo not given),3.2,?,.,.,-26.8%,-4.9%
COCCCn1c(SCC(=O)Nc2ccc(F)cc2)nc2c(sc3ccccc32)c1=O,0.6,.,.,14.6%[46.1 µM],.,.
CCc1ccccc1NC(=O)CCN1C(=O)c2ccccc2C1=O,-15.5,?,23.1%[46.1 µM],1.5%,.,9.4%
